In the supplement of paper PMC10503962:

What follows are compounds tested on Trichuris muris adult worms (assay: mean motility score (Paragon pixel variance) of adult worms (arbitrary units); higher = more motile worms, i.e. less anthelmintic effect; extreme values may be limits of the assay). Details: 100 µM; 24 h.
Procedure: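 Primary ex vivo screen of 409 approved drugs against adult Trichuris muris worms: one worm per well in RPMI-1640 with penicillin/streptomycin, 100 µM drug in 1% DMSO, 37 °C, 5% CO2 for 24 h. Motility was recorded with INVAPP (200-frame movies) and scored with the Paragon pixel-variance algorithm. Values are means of triplicate wells run on three occasions; levamisole was the positive control and DMSO the negative control.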

Going from `CCN(Cc1ccncc1)C(=O)C(CO)c1ccccc1` (stereo not given) [tropicamide] to `c1ccc2c(CC3=NCCN3)cccc2c1` [naphazoline], the mean motility score rises from 2030 to 4300.

Compared with `CN(C)C/C=C/C(=O)Nc1cc2c(Nc3ccc(F)c(Cl)c3)ncnc2cc1O[C@H]1CCOC1` [afatinib], `CCOc1cc2ncc(C#N)c(Nc3ccc(OCc4ccccn4)c(Cl)c3)c2cc1NC(=O)/C=C/CN(C)C` [neratinib] is higher in mean motility score: 0 for the first, 1890 for the second.

First: Oc1nc2ccccc2n1CCCN1CCC(n2c(O)nc3cc(Cl)ccc32)CC1 [domperidone]
Second: CCCCC1=NC2(CCCC2)C(=O)N1Cc1ccc(-c2ccccc2-c2nn[nH]n2)cc1 [irbesartan]
The mean motility score of the first is higher: 3910 for the first, 2360 for the second.

First: O=C(O)/C=C/C(=O)O [fumaric acid]
Second: COc1c(C)c2c(c(O)c1C/C=C(\C)CCC(=O)O)C(=O)OC2 [mycophenolic acid]
The mean motility score of the first is higher: 3100 for the first, 2100 for the second.

Going from `Cc1nc2ccc(CN(C)c3ccc(C(=O)N[C@@H](CCC(=O)O)C(=O)O)s3)cc2c(=O)[nH]1` [raltitrexed] to `CC1=C(C(=O)O)N2C(=O)[C@@H](NC(=O)[C@H](N)c3ccccc3)[C@H]2SC1` [cephalexin], the mean motility score rises from 3030 to 4830.

Compared with `Nc1ncn([C@@H]2O[C@H](CO)[C@@H](O)[C@H]2O)c(=O)n1` [azacitidine], `CCn1nc(C(=O)O)c(=O)c2cc3c(cc21)OCO3` [cinoxacin] is lower in mean motility score: 4300 for the first, 1110 for the second.

`COc1cc2c(Oc3ccc4[nH]c(C)cc4c3F)ncnc2cc1OCCCN1CCCC1` [cediranib] and `COc1cc2c(Nc3ccc(Br)cc3F)ncnc2cc1OCC1CCN(C)CC1` [vandetanib] are the same in mean motility score: 0 for the first, 0 for the second.

Going from `CNC[C@H](O)c1cccc(O)c1` [phenylephrine] to `COc1ccccc1O` [guaiacol], the mean motility score falls from 3950 to 2150.

First: N[C@@H](Cc1c[nH]c2ccc(O)cc12)C(=O)O [oxitriptan]
Second: O=C(O)COC(=O)Cc1ccccc1Nc1c(Cl)cccc1Cl [aceclofenac]
The mean motility score of the first is higher: 3310 for the first, 972 for the second.

Going from `C(=C\c1ccccc1)/CN1CCN(C(c2ccccc2)c2ccccc2)CC1` [cinnarizine] to `Cc1ccc(NC(=O)c2ccc(CN3CCN(C)CC3)cc2)cc1Nc1nccc(-c2cccnc2)n1` [imatinib], the mean motility score rises from 1640 to 3600.

Going from `CC(=O)Oc1ccc(C(c2ccc(OC(C)=O)cc2)c2ccccn2)cc1` [bisacodyl] to `N#Cc1ccc(C(c2ccc(C#N)cc2)n2cncn2)cc1` [letrozole], the mean motility score rises from 2870 to 4830.

Going from `NS(=O)(=O)c1cc2c(cc1Cl)NC(CSCc1ccccc1)=NS2(=O)=O` [benzthiazide] to `Cc1ccc(-c2cc(C(F)(F)F)nn2-c2ccc(S(N)(=O)=O)cc2)cc1` [celecoxib], the mean motility score falls from 3040 to 0.

Going from `CS(=O)(=O)CCNCc1ccc(-c2ccc3ncnc(Nc4ccc(OCc5cccc(F)c5)c(Cl)c4)c3c2)o1` [lapatinib] to `CC[C@H](Nc1ncnc2[nH]cnc12)c1nc2cccc(F)c2c(=O)n1-c1ccccc1` [idelalisib], the mean motility score rises from 999 to 3590.

First: Nc1ccc(S(N)(=O)=O)cc1 [sulfanilamide]
Second: CC(C)NCC(O)c1ccc(NS(C)(=O)=O)cc1.Cl (stereo not given) [sotalol hydrochloride]
The mean motility score of the first is lower: 2370 for the first, 2900 for the second.

First: COC(=O)C1=C(C)NC(C)=C(C(=O)OC)C1c1ccccc1[N+](=O)[O-] [nifedipine]
Second: Cc1[nH]c2ccccc2c1CCNCc1ccc(/C=C/C(=O)NO)cc1 [panobinostat]
The mean motility score of the first is lower: 1260 for the first, 2620 for the second.

First: COc1cc2nc(N3CCN(C(=O)C4CCCO4)CC3)nc(N)c2cc1OC.Cl (stereo not given) [terazosin hydrochloride]
Second: CC(=O)c1c(C)c2cnc(Nc3ccc(N4CCNCC4)cn3)nc2n(C2CCCC2)c1=O [palbociclib]
The mean motility score of the first is higher: 2970 for the first, 1970 for the second.

First: Cl.O=C1CC2(CCCC2)CC(=O)N1CCCCN1CCN(c2ncccn2)CC1 [buspirone hydrochloride]
Second: Cl.Clc1ccccc1CN1CCc2sccc2C1 [ticlopidine hydrochloride]
The mean motility score of the first is higher: 4250 for the first, 663 for the second.

First: CCCc1cc(O)nc(S)n1 [propylthiouracil]
Second: CCc1nc(N)nc(N)c1-c1ccc(Cl)cc1 [pyrimethamine]
The mean motility score of the first is higher: 3720 for the first, 2930 for the second.

Compared with `CC(C)NCC(O)COc1cccc2ccccc12.Cl` (stereo not given) [propranolol hydrochloride], `CCCCc1oc2ccccc2c1C(=O)c1cc(I)c(OCCN(CC)CC)c(I)c1` [amiodarone] is lower in mean motility score: 4260 for the first, 2080 for the second.

Compared with `CC1(C)O[C@@H]2C[C@H]3[C@@H]4C[C@H](F)C5=CC(=O)C=C[C@]5(C)[C@@]4(F)[C@@H](O)C[C@]3(C)[C@]2(C(=O)CO)O1` [fluocinolone acetonide], `Cc1cn(-c2cc(NC(=O)c3ccc(C)c(Nc4nccc(-c5cccnc5)n4)c3)cc(C(F)(F)F)c2)cn1` [nilotinib] is lower in mean motility score: 2800 for the first, 2370 for the second.
